Screening results as filed in PubChem.
ClpP mod – qHTS Assay for Activators of ClpP. ATP-dependent Clp protease proteolytic subunit (Bacillus subtilis (strain 168)), P80244. purified B. subtilis ClpP, FRET peptide cleavage, 20 min. Potency, µM (doses to about 57.5 µM), for the others: at the top dose activity change, negative = active. hit rate 1.9% among 340,000; active = well fitted falling curve with a large enough effect; inconclusive = small, poorly fitted or top-dose-only effect; inactive = no such curve, though single readings can be large or run the other way; also: potency is read from the fitted curve at half-maximal effect; the source files actives as falling curves though it sought activators and does not explain the sign; nearly all actives have a fitted effect of over 65% in size
Target sequence (P80244 whole entry, looked up): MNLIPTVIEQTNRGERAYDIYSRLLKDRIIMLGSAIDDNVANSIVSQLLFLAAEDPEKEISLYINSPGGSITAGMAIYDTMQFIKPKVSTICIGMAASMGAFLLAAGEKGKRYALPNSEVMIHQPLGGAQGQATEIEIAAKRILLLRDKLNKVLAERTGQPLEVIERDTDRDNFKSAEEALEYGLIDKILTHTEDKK
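Buffer: 100 mM Tris/HCl pH8, 100 mM KCl, 0.05% low protease BSA, 2.5% glycerol, 0.01% Tween-20. ClpP 10 microg/mL final; 20 min RT; delta FRET normalized to ADEP and DMSO controls.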
TCR activator – T cell receptor activation | primary human leukocytes, anti-CD3, IL-2 HTRF, 48 h | Potency, µM (titrated, usually from 9.22 µM), for the others: at the highest dose activation of IL-2 secretion, most hits filed as activators | 330,000 tested, under 10 active | AID 504894; also: % of control where 0% means no effect
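Compounds are tested in HTS on primary human leukocytes co-incubated with a-CD3 beads for 48 hr. IL-2 output is measured by time-resolved FRET.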
uPA surface inh – inhibitors of cell surface uPA generation. cell surface uPA generation assay, qHTS. Potency, µM (titrated, usually from 38.3 µM), without a hit: at the highest dose activity change, negative = inhibition, actives largely listed as inhibitors. hit rate 0.31% among 330,000; active = well fitted inhibition curve with a large enough effect; inconclusive = small, poorly fitted or top-dose-only effect; inactive = no such curve, though single readings can be large or run the other way; tested in mouse RAW 264.7 cells; also: potency is read from the fitted curve at half-maximal effect; % is scaled to controls: 0 for no effect and ±100 for the full control effect; nearly all actives have a fitted effect of over 55% in size
Sfp PPTase inh – Sfp phosphopantetheinyl transferase inhibition; Q9F4F7; Biochemical Sfp PPTase activity, qHTS; Potency, µM, for the others: largest response in the series, negative = inhibition, actives largely listed as inhibitors; hit rate 3.5% among 310,000; AID 1490;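 also: the enzyme is Sfp with the accession as filed and its product quenches rhodamine fluorescence; potency is read from the fitted curve at half-maximal effect; 0% = enzyme reaction without inhibitor and -100% = no enzyme wells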
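Sfp 15 nM + cpd, 15 min RT; start w/ rhodamine-CoA 5 uM, BHQ-2-YbbR 12.5 uM (final); 50 mM Hepes pH 7.6, 10 mM MgCl2, 0.01% NP-40, 0.01% BSA; read 525/598 nm at 0 and 30 min.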
ClpP validation – inhibits B. subtilis ClpP protease, hit validation; shares compounds with ClpP mod; hit rate 40% among 470; purified B. subtilis ClpP, FRET-FV substrate cleavage, 20 min; Potency, µM (titrated, usually from 57.5 µM), for the others: top-dose activity change, negative = inhibition, most hits filed as inhibitors; also: potency is read from the fitted curve at half-maximal effect; % is scaled to controls: 0 for no effect and ±100 for the full control effect; nearly all actives have a fitted effect of over 70% in size
Starred values were filed as active, the others as inactive; [ ] = remark or other dose. Shown are actives, neighbours in structure and some others; about 4.2% of the full set was active somewhere. Unless noted, calls follow the shape of the dose curve; as a rule, active = well fitted curve in the direction sought with a large enough effect; inconclusive = small, poorly fitted or top-dose-only effect, or another doubt; inactive = no such curve, though single readings can be large; an effect the other way counts as inactive or inconclusive.

What do the screens show for `Cc1cc([N+](=O)[O-])nn1CC(=O)NCc1nc2ccccc2[nH]1`?
TCR activator: 5.7%; uPA surface inh: 0.1%; Sfp PPTase inh: 16.2%

Results for O=c1oc2ccccc2cc1-c1nnc(-c2cccc(Br)c2)o1 ?
ClpP mod: 0.708µM*; TCR activator: -9.0%; uPA surface inh: -3.4%; Sfp PPTase inh: 6.1%; ClpP validation: inconclusive

Results for CCCOc1ccc(Cn2c(=O)oc3ccc(C)cc32)cc1OC ?
ClpP mod: 240.3%; TCR activator: 4.6%; uPA surface inh: 4.0%; Sfp PPTase inh: 2.3%; ClpP validation: -0.6%

How did CCN(CC)C(=O)c1c2c(nc3ccccc13)-c1ccccc1CC2 do in these assays?
ClpP mod: 8.91µM*; TCR activator: 3.2%; uPA surface inh: 3.0%; Sfp PPTase inh: 0.6%; ClpP validation: 21.7µM*

How did Cc1nc2ccc(-c3nc4ccccc4o3)cc2[nH]1 do in these assays?
ClpP mod: 3.16µM*; TCR activator: -2.0%; uPA surface inh: -10.4%; Sfp PPTase inh: 8.6%; ClpP validation: 15.3µM*

How did Cc1ccccc1CSc1nc2c([nH]c3ccccc32)c(=O)n1-c1ccccc1 do in these assays?
ClpP mod: -5.2%

Results for Clc1ccc(/C=N/Nc2ccccn2)cc1 ?
TCR activator: -3.4%; uPA surface inh: -0.3%; Sfp PPTase inh: 5.5%

Results for O=C(NNc1c2ccccc2nc2ccccc12)c1ccc(Cl)cc1 ?
TCR activator: -2.2%; uPA surface inh: 4.6%; Sfp PPTase inh: -16.8%

Results for CC[C@H](C)[C@H]1CNC(=S)N1CC1CCN(CCC(C)C)CC1 ?
ClpP mod: -2.4%

How did Oc1c(Br)cc(/C=N/Nc2ccc(Cl)nn2)cc1Br do in these assays?
ClpP mod: -1.3%; TCR activator: 2.0%; uPA surface inh: 13.0%; Sfp PPTase inh: inconclusive

What do the screens show for `Cc1ccc(S(=O)(=O)ON2C(=O)c3cccc4cccc(c34)C2=O)cc1`?
ClpP mod: 3.3%; TCR activator: 4.1%[46.1 µM]; uPA surface inh: 6.7%; Sfp PPTase inh: -6.2%

How did CCc1ccc(NC(=O)c2sc3nc(C)cc(C)c3c2NC(=O)c2ccccc2OC)cc1 do in these assays?
ClpP mod: 41.1%; ClpP validation: 24.3µM*

Results for CC(OC(=O)Cn1cnc2c1c(=O)n(C)c(=O)n2C)C(=O)N(C)c1ccccc1 (stereo not drawn) ?
TCR activator: 6.5%; uPA surface inh: -5.9%

What do the screens show for `NC(=S)N/N=C/c1ccc(-c2cc(Cl)ccc2Cl)o1`?
ClpP mod: -12.8%; TCR activator: -4.6%; uPA surface inh: -0.3%; Sfp PPTase inh: -24.2%

Results for CCn1cc(Br)c(C(=O)NC(=S)Nc2ccc(C(=O)OC)cc2)n1 ?
ClpP mod: 0.6%; TCR activator: 3.6%[46.1 µM]; uPA surface inh: 12.4%; Sfp PPTase inh: -2.4%

How did CCN(c1ccccc1)S(=O)(=O)c1ccc(OC)c(NC(=O)c2cc(F)c(F)c(F)c2F)c1 do in these assays?
ClpP mod: 41.0%; TCR activator: 13.9%[46.1 µM]; uPA surface inh: -2.9%; ClpP validation: inconclusive

How did Cc1cc(=O)oc2cc(OCC(=O)OCC(=O)Nc3ccccc3C(C)C)ccc12 do in these assays?
ClpP mod: 79.2%; TCR activator: 6.4%[46.1 µM]; uPA surface inh: 1.3%; Sfp PPTase inh: 6.3%; ClpP validation: inconclusive

Results for Cc1nc2ccccn2c1C(=O)Nc1ccc2c(c1)OCCO2 ?
ClpP mod: inconclusive; TCR activator: 0.9%[46.1 µM]; uPA surface inh: -3.2%; Sfp PPTase inh: 14.3%; ClpP validation: -1.6%

Results for CCc1cc2c(N3CCN(C(=O)c4ccco4)CC3)ncnc2s1 ?
ClpP mod: 2.82µM*; TCR activator: 1.9%; uPA surface inh: -3.1%; Sfp PPTase inh: 5.5%; ClpP validation: -1.2%

How did C[C@@H]1C(SC2Cn3cnc[n+]3C2)=C(C(=O)[O-])N2C(=O)[C@H]([C@@H](C)O)[C@@H]12 (stereo partly drawn) do in these assays?
Sfp PPTase inh: 23.7%
